Inconclusive results are not listed. Calls of active or inactive are those of the source. Rule for the calls: active = hit-call score of the fitted dose curve at least 0.9, where 1 is the maximum; inconclusive = response in the unintended direction; inactive = score below 0.9.
What follows are molecules tested against THRA (gene 7067) (UniProt P10827) (assay: TOX21_TRA_COA_Antagonist_Followup_ratio: Tox21 Thyroid Hormone Receptor alpha Antagonism through Coactivator Recruitment Follow-Up Assay, Ratio (AID 2283953)).
Sequence of THRA (gene 7067) (P10827 whole entry, looked up): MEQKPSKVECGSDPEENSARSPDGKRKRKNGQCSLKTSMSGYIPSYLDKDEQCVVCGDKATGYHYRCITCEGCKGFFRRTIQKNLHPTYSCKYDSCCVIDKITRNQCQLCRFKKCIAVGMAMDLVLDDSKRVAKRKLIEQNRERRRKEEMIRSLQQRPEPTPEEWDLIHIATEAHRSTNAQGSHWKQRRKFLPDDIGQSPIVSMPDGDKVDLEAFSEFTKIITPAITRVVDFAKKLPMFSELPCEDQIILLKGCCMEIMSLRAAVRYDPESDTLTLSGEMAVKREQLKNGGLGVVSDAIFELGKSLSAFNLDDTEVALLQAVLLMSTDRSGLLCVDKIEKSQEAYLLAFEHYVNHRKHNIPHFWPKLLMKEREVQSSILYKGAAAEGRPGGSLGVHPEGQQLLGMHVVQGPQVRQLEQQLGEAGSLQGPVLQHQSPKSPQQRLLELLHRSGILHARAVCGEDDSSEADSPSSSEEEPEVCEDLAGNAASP
Text: TOX21_TRa_COA_Antagonist_Followup is a secondary assay for specificity for the TOX21_TR_GH3_LUC_Agonist assay. The LanthaScreen TR-FRET TR coactivator assay kits were used to determine TR activity in a cell-free functional assay. A time-resolved fluorescence resonance energy transfer (TR-FRET) signal was indicative of coactivator (SRC-2) recruitment.TOX21_TRA_COA_Antagonist_Followup_ratio is assay component calculated in the TOX21_TRA_COA_Antagonist_Followup assay. The TR-FRET ratio of acceptor emission (ch2) to donor emission (ch1) is indicative of the resonance energy transfer to the fluorescein tag on the coactivator peptide following recruitment to the receptor.Data from the assay component TOX21_TRA_COA_Antagonist_Followup_ratio was analyzed into 1 assay endpoint. This assay endpoint, TOX21_TRA_COA_Antagonist_Followup_ratio, was analyzed in the positive analysis fitting direction relative to DMSO as the negative control and baseline of activity. Using a type of inducible reporter, loss-of-signal activity can be used to understand changes in the reporter gene as they relate to the gene THRA. Furthermore, this assay endpoint can be referred to as a primary readout, because this assay has produced multiple assay endpoints and this ratio serves a reporter gene function to understand target activity. To generalize the intended target to other relatable targets, this assay endpoint is annotated to the nuclear receptor intended target family, where the subfamily is non-steroidal.
Cell Media Required: Growth (90% DMEM/F-12, 10% Fetal Bovine Calf Serum, 100U/ml Penicillin, 100 ug/ml Streptomycin), Assay (10ng/mL sodium selenite, 10 ug/mL humanapo-transferrin, 10 uM ethanolamine, 10 ug/mL insulin, 500 ug/mL bovine serum albumin (BSA))Assay Protocol: 4 uL mixture of the receptor LBDs expressed as glutathione S-transferase (GST) fusion proteins (2.5 nM for TRa and 5.0 nM for TRb) and BSA (0.10%; Sigma-Aldrich) were incubated with 23 nL of control or test compound. A time-resolved fluorescence resonance energy transfer(TR-FRET) signal was indicative of coactivator recruitment using a 2 uL mixture of fluoresce in-labeled SRC-2 peptide (200 nM) and terbium-labeled anti-GST antibody (2nM), which transferred resonance energy to the fluorescein tag on the coactivator peptide following recruitment to the receptor. Fluorescence emission ratios (520:495 nm) were collected by an Envision plate reader (excitation at 340 nm and emissions at 495 and 520 nm), and the measured values were normalized to 0% activity using DMSO-only wells and 100 activity using T3 control wells.
In the case of `CCCOc1ccc2nc(NC(=O)OC)sc2c1`, the outcome is reported as “inactive”. In the case of `Brc1cc(Oc2cc(Br)c(Br)c(Br)c2Br)c(Br)c(Br)c1Br`, the outcome is reported as “inactive”. In the case of `CC(C(=O)O)c1ccc(N2Cc3ccccc3C2=O)cc1` (stereo unspecified), the outcome is reported as “inactive”. In the case of `CC(C)N=C(N)/N=C(\N)Nc1ccc(Cl)cc1`, the outcome is reported as “inactive”. For `Cc1nc(-c2ccc(OCC(C)C)c(C#N)c2)sc1C(=O)O`, the outcome was “inactive”. For `CCCC(=O)O[C@]1(C(=O)CCl)[C@@H](C)C[C@H]2[C@@H]3CCC4=CC(=O)C=C[C@]4(C)[C@@]3(F)C(=O)C[C@@]21C`, the outcome was “inactive”. For `Nc1c2ccccc2nc2ccccc12`, the outcome was “inactive”. For `O=C1C(=O)c2ncccc2-c2cccnc21`, the outcome was “inactive”. In the case of `CO[C@H]1C[C@@H]2CC[C@@H](C)[C@@](O)(O2)C(=O)C(=O)N2CCCC[C@H]2C(=O)O[C@H]([C@H](C)C[C@@H]2CC[C@@H](O)[C@H](OC)C2)CC(=O)[C@H](C)/C=C(\C)[C@@H](O)[C@@H](OC)C(=O)[C@H](C)C[C@H](C)\C=C/C=C/C=C/1C`, the outcome is reported as “inactive”. With `COc1ccc2nc(NC(=O)Nc3ccccc3)sc2c1` the outcome was “inactive”. For `O=[Se](O)O`, the AC50 was 34.4 µM (active). For `CC(C)n1c(/C=C/[C@@H](O)C[C@@H](O)CC(=O)O)c(-c2ccc(F)cc2)c2ccccc21`, the outcome was “inactive”. In the case of `Cc1cc(Nc2ccccc2C(=O)O)ccc1Cl`, the outcome is reported as “inactive”. For `CC(C)=CCC1=C(O)c2ccccc2C(=O)C1=O`, the outcome was “inactive”. In the case of `CO[C@H]1C[C@@H]2CC[C@@H](C)[C@@](O)(O2)C(=O)C(=O)N2CCCC[C@H]2C(=O)O[C@H]([C@H](C)C[C@@H]2CC[C@@H](OCCO)[C@H](OC)C2)CC(=O)[C@H](C)/C=C(\C)[C@@H](O)[C@@H](OC)C(=O)[C@H](C)C[C@H](C)\C=C/C=C/C=C/1C`, the outcome is reported as “inactive”. `Cc1c(Nc2ncccc2C(=O)O)cccc1C(F)(F)F` was tested, and the outcome was “inactive”. For `CC[C@@]1(O)C[C@@H]2CN(CCc3c([nH]c4ccccc34)[C@@](C(=O)OC)(c3cc4c(cc3OC)N(C)[C@H]3[C@@](O)(C(=O)OC)[C@H](OC(C)=O)[C@]5(CC)C=CCN6CC[C@]43[C@@H]65)C2)C1`, the outcome was “inactive”. In the case of `CCCCCOc1ccc(C2SC(=O)NC2=O)cc1OCC` (stereo unspecified), the outcome is reported as “inactive”. With `CC(=O)Nc1ccn(C2COC(COC(=O)c3ccccc3)O2)c(=O)n1` (stereo unspecified) the outcome was “inactive”. With `COc1cc([C@@H]2c3cc4c(cc3[C@H](O)[C@H]3COC(=O)[C@H]23)OCO4)cc(OC)c1OC` the outcome was “inactive”. For `NC(N)=NCc1cccc(I)c1`, the outcome was “inactive”. With `Cc1nc2ccccc2n1Cc1ccc(Cl)cc1` the outcome was “inactive”. With `O=c1[nH]c(=O)n([C@H]2C[C@H](O)[C@@H](CO)O2)cc1F` the outcome was “inactive”. In the case of `O=C(CCCCCCCCC#CI)Oc1ccccc1`, the outcome is reported as “inactive”. For `CC[C@@]1(O)C(=O)OCc2c1cc1n(c2=O)Cc2cc3c(CN(C)C)c(O)ccc3nc2-1`, the outcome was “inactive”. `CC1(C)S[C@@H]2[C@H](NC(=O)C(N)c3ccccc3)C(=O)N2[C@H]1C(=O)OC1OC(=O)c2ccccc21` (stereo partly specified) was tested, and the outcome was “inactive”. For `COC(=O)Nc1nc2ccc(Sc3ccccc3)cc2[nH]1`, the outcome was “inactive”. For `CO[C@H](C(=O)[C@@H](O)[C@@H](C)O)C1Cc2cc3cc(O[C@H]4C[C@@H](O[C@H]5C[C@@H](O)[C@H](O)[C@@H](C)O5)[C@@H](O)[C@@H](C)O4)c(C)c(O)c3c(O)c2C(=O)[C@H]1O[C@H]1C[C@@H](O[C@H]2C[C@@H](O[C@H]3C[C@](C)(O)[C@H](O)[C@@H](C)O3)[C@H](O)[C@@H](C)O2)[C@H](O)[C@@H](C)O1` (stereo partly specified), the outcome was “inactive”. `CC1(C)N=C(N)N=C(N)N1c1ccc(Cl)cc1` was tested, and the outcome was “inactive”. For `CC(=O)[C@H]1CC[C@H]2[C@@H]3C=CC4=CC(=O)CC[C@@]4(C)[C@@H]3CC[C@]12C`, the outcome was “inactive”. In the case of `C[C@@H]1C[C@H]2[C@@H]3CCC4=CC(=O)C=C[C@]4(C)[C@@]3(Cl)[C@@H](O)C[C@]2(C)[C@@]1(OC(=O)c1ccco1)C(=O)CCl`, the outcome is reported as “inactive”.

— PubChem BioAssay (EPA / NIEHS)
